Assay results taken from PubChem BioAssay.
Values without a mark were called inactive. Activity calls are given as the source filed them.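 Rule for the calls, unless noted: active = mean inhibition above 46.68%, the untreated control wells mean plus 3 SD; inactive = the rest.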

Molecular target: Nuclear receptor coactivator 1 (Homo sapiens) (UniProt Q15788)
Assay: NCOA1 GAL4-fusion reporter inhibition – cell-based, luminescence, quadruplicate, confirmation (AID 588820);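 note: 0% = DMSO wells and 100% = gossypol 36 µM treated wells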
Conditions: HEK293 GAL4-SRC1 luciferase reporter, at 3.6 µM, active compounds read high

Nuclear receptor coactivator 1 (Homo sapiens), sequence (Q15788 whole entry, looked up, the tested form may be a part): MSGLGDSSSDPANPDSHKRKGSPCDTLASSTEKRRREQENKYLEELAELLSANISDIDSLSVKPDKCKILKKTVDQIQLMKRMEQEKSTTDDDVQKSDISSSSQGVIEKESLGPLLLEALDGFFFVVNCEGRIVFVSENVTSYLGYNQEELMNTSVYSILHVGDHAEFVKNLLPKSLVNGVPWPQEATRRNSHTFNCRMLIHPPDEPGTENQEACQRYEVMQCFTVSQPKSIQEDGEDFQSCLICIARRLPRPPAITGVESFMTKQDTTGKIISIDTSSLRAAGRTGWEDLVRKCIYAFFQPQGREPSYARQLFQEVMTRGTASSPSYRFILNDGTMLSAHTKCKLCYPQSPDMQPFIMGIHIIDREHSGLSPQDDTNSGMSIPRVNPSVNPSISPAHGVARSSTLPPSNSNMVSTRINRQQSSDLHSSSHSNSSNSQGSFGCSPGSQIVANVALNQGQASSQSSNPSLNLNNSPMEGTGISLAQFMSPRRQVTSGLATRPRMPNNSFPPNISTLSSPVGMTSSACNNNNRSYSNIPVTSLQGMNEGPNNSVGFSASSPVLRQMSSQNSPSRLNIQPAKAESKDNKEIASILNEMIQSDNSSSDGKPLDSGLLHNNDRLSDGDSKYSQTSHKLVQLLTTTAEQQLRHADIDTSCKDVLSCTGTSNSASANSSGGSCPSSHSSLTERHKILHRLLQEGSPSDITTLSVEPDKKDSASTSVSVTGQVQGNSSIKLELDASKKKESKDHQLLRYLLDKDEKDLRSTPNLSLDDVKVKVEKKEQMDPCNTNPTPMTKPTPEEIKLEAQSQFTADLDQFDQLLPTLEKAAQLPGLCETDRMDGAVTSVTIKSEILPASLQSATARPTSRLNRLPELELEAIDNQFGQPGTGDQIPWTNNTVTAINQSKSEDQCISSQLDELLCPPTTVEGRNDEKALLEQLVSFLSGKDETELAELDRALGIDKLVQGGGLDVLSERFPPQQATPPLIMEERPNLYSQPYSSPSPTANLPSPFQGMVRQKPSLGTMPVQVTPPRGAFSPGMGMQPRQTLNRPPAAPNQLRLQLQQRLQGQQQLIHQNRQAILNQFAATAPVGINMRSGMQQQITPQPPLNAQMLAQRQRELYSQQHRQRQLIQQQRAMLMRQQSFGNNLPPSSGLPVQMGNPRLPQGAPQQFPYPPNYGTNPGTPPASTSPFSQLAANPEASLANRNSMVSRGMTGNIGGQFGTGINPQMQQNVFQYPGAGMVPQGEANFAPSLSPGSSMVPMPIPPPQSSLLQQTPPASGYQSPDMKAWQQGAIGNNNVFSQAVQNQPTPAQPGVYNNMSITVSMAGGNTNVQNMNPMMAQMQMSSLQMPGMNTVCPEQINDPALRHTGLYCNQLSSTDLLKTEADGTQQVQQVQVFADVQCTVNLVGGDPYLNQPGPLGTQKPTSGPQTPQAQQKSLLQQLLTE

Row | SMILES | inhibition
1 | N#CC(c1ccc(Cl)cc1)c1ccc2c(C(F)(F)F)cc(C(F)(F)F)nc2n1 (stereo not given) | 32%
2 | O=C(Nc1nc(-c2ccc3ccccc3c2)cs1)C1CCN(S(=O)(=O)c2cccs2)CC1 | -6.77%
3 | CCCc1c(C)nc2ccccc2c1SCCC#N | 39.6%
4 | c1ccc(-c2noc(-c3ccc4c(c3)OCO4)n2)nc1 | 8.09%
5 | COc1cccc(CNc2ncnc3ccc(-c4c(C)noc4C)cc23)c1 | 19.3%
6 | COC(=O)c1ccc2nc(Nc3nc4ccc(F)cc4s3)sc2c1 | -36.1%
7 | O=c1cccc2c1c1cc[nH]c3ccc(=O)n2c31 | 54.3% (active)
8 | COc1ccc(-c2c[n+]3c(n2-c2ccccc2)CCCCC3)cc1 | 17.3%
9 | CCN(CC)S(=O)(=O)c1ccc(/C=C/C(=O)Nc2ccc(Br)cc2F)cc1 | 16%
10 | COC(=O)c1cc2c(n1S(=O)(=O)c1ccc(C)cc1)C(=O)C(=O)c1[nH]cc(C(=O)OCc3ccccc3)c1-2 | 81.9% (active)
11 | Cn1c2c(c(=O)n(C)c1=O)C(C(F)(F)F)(C(F)(F)F)N=C(C1CCCCC1)N2 | 10.2%
12 | CCOc1ccc(-n2c(C)c(C(C)=O)c3cc(O)ccc32)cc1 | 60.8% (active)
13 | c1ccc(-c2noc(-c3ccc4ccccc4c3)n2)nc1 | -79.6%
14 | Cc1cccc[n+]1CC(=O)/C=C1\N(C)c2ccccc2C1(C)C | -9.04%
15 | O=C(Nc1ccc(Cn2cccn2)cc1)c1ccc(COc2cccc(Br)c2)cc1 | -34.7%
16 | C(C#CCCCCCCCCC[n+]1ccccc1)#CCCCCCCCCC[n+]1ccccc1 | 41.7%
17 | Cc1cc(C)c2c(N)c3ccccc3nc2n1 | 3.44%
18 | CCCC(=O)NC(c1ccccc1OC)c1ccc2cccnc2c1O (stereo not given) | 52.2% (active)
19 | O=C(C=P(c1ccccc1)(c1ccccc1)c1ccccc1)c1ccccc1-c1ccccc1C(=O)C=P(c1ccccc1)(c1ccccc1)c1ccccc1 | 24.4%
20 | O=[N+]([O-])c1ccc(Oc2ccc(F)cc2)c2ccncc12 | 47.6% (active)

Row | SMILES | inhibition
21 | CN(CC1CCCO1)S(=O)(=O)c1ccc(C(=O)Nc2nc3cc4c(cc3s2)OCO4)cc1 (stereo not given) | 0.14%
22 | CCc1ccc(-c2cc(C(F)(F)F)n3nc(C(=O)Nc4cnn(Cc5ccc(C)cc5)c4)cc3n2)s1 | -3.69%
23 | Cc1ccc(C(=O)Nc2nc(-c3ccccn3)cs2)cc1S(=O)(=O)N1CCOCC1 | 13.8%
24 | Cc1cccc(/C=N/Nc2ccc3ccccc3n2)c1 | -80.5%
25 | C[n+]1c2n(c3ccccc31)N=C(c1ccc(Br)cc1)CS2 | -14.8%
26 | O=[N+]([O-])c1cccc(C=NNc2ccc3ccccc3n2)c1O | -90.4%
27 | OCCN1CCN(C(=S)c2ccc(-c3ccccc3)cc2)CC1 | 36.8%
28 | c1cnc2ccc(-n3ccnc3)cc2c1 | 19.9%
29 | O=C(Nc1nc(-c2ccc(S(=O)(=O)N3CCOCC3)cc2)cs1)c1ccccc1 | -17.1%
30 | Cn1c(/C=C/c2ccc(Cl)cc2Cl)c([N+](=O)[O-])c(=O)n(C)c1=O | 47.2% (active)
31 | C#CC[N+](C)(C)CCCCCCCCCC | 9.87%
32 | Cc1ccc(C2CC(C(F)(F)F)n3nc(C(=O)NCc4c(C)nn(C)c4C)c(Cl)c3N2)cc1 (stereo not given) | -7%
33 | Cc1nc2c(o1)C(=O)c1ccccc1C2=Nc1ccccc1 | 61.8% (active)
34 | c1cncc(CNc2ncnc3ccc(-c4ccoc4)cc23)c1 | 66% (active)
35 | Cc1ccc(-n2c(O)c(C=Nc3cc(C)on3)c3ccccc3c2=O)c(C)c1 | 44.8%
36 | Cc1cc(C(=O)NNc2ccc(F)cc2)no1 | -4.64%
37 | Cn1c(=O)c2c(nc(NCc3ccco3)n2C/C=C/c2ccccc2)n(C)c1=O | 18.6%
38 | CCC(=O)Oc1c(C(=O)CC)cc2c(C)cc(=O)oc2c1C | 25.6%
39 | Cc1csc(CNc2ncnc3ccc(-c4ccoc4)cc23)c1 | 48% (active)
40 | CCn1ccnc1CN(C)Cc1cn[nH]c1-c1ccc(OC)c(F)c1 | 34.3%

Tested on: not listed separately
Assay: repression of VP16-driven luciferase reporter – cell-based, luminescence, high throughput, counter-screen for SRC1 inhibitor project (AID 588824; in the data active = inhibition above about 25%)
Conditions: cell-based VP16 transactivation luciferase luminescence; at 3.6 µM; active compounds read high

Row | SMILES | inhibition
41 | N#CC(c1ccc(Cl)cc1)c1ccc2c(C(F)(F)F)cc(C(F)(F)F)nc2n1 (stereo not given) | 83.3% (active)
42 | O=C(Nc1nc(-c2ccc3ccccc3c2)cs1)C1CCN(S(=O)(=O)c2cccs2)CC1 | 33.2% (active)
43 | CCCc1c(C)nc2ccccc2c1SCCC#N | 25.5% (active)
44 | c1ccc(-c2noc(-c3ccc4c(c3)OCO4)n2)nc1 | 33.7% (active)
45 | COc1cccc(CNc2ncnc3ccc(-c4c(C)noc4C)cc23)c1 | -7.49%
46 | COC(=O)c1ccc2nc(Nc3nc4ccc(F)cc4s3)sc2c1 | -19.9%
47 | O=c1cccc2c1c1cc[nH]c3ccc(=O)n2c31 | 40% (active)
48 | COc1ccc(-c2c[n+]3c(n2-c2ccccc2)CCCCC3)cc1 | 30.1% (active)
49 | CCN(CC)S(=O)(=O)c1ccc(/C=C/C(=O)Nc2ccc(Br)cc2F)cc1 | 41.9% (active)
50 | COC(=O)c1cc2c(n1S(=O)(=O)c1ccc(C)cc1)C(=O)C(=O)c1[nH]cc(C(=O)OCc3ccccc3)c1-2 | 93.2% (active)
51 | Cn1c2c(c(=O)n(C)c1=O)C(C(F)(F)F)(C(F)(F)F)N=C(C1CCCCC1)N2 | 12.8%
52 | CCOc1ccc(-n2c(C)c(C(C)=O)c3cc(O)ccc32)cc1 | 48.2% (active)
53 | c1ccc(-c2noc(-c3ccc4ccccc4c3)n2)nc1 | 23.7%
54 | Cc1cccc[n+]1CC(=O)/C=C1\N(C)c2ccccc2C1(C)C | 23.5%
55 | O=C(Nc1ccc(Cn2cccn2)cc1)c1ccc(COc2cccc(Br)c2)cc1 | 30.4% (active)
56 | C(C#CCCCCCCCCC[n+]1ccccc1)#CCCCCCCCCC[n+]1ccccc1 | 73.4% (active)
57 | Cc1cc(C)c2c(N)c3ccccc3nc2n1 | 53.4% (active)
58 | CCCC(=O)NC(c1ccccc1OC)c1ccc2cccnc2c1O (stereo not given) | 41.9% (active)
59 | O=C(C=P(c1ccccc1)(c1ccccc1)c1ccccc1)c1ccccc1-c1ccccc1C(=O)C=P(c1ccccc1)(c1ccccc1)c1ccccc1 | 82.8% (active)
60 | O=[N+]([O-])c1ccc(Oc2ccc(F)cc2)c2ccncc12 | 35.4% (active)

Row | SMILES | inhibition
61 | CN(CC1CCCO1)S(=O)(=O)c1ccc(C(=O)Nc2nc3cc4c(cc3s2)OCO4)cc1 (stereo not given) | 39.8% (active)
62 | CCc1ccc(-c2cc(C(F)(F)F)n3nc(C(=O)Nc4cnn(Cc5ccc(C)cc5)c4)cc3n2)s1 | 7.47%
63 | Cc1ccc(C(=O)Nc2nc(-c3ccccn3)cs2)cc1S(=O)(=O)N1CCOCC1 | 35.8% (active)
64 | Cc1cccc(/C=N/Nc2ccc3ccccc3n2)c1 | -55%
65 | C[n+]1c2n(c3ccccc31)N=C(c1ccc(Br)cc1)CS2 | 30.4% (active)
66 | O=[N+]([O-])c1cccc(C=NNc2ccc3ccccc3n2)c1O | -49.2%
67 | OCCN1CCN(C(=S)c2ccc(-c3ccccc3)cc2)CC1 | 6.4%
68 | c1cnc2ccc(-n3ccnc3)cc2c1 | 22.4%
69 | O=C(Nc1nc(-c2ccc(S(=O)(=O)N3CCOCC3)cc2)cs1)c1ccccc1 | 12.6%
70 | Cn1c(/C=C/c2ccc(Cl)cc2Cl)c([N+](=O)[O-])c(=O)n(C)c1=O | 56.3% (active)
71 | C#CC[N+](C)(C)CCCCCCCCCC | 16.1%
72 | Cc1ccc(C2CC(C(F)(F)F)n3nc(C(=O)NCc4c(C)nn(C)c4C)c(Cl)c3N2)cc1 (stereo not given) | 10.9%
73 | Cc1nc2c(o1)C(=O)c1ccccc1C2=Nc1ccccc1 | 79.1% (active)
74 | c1cncc(CNc2ncnc3ccc(-c4ccoc4)cc23)c1 | 47.8% (active)
75 | Cc1ccc(-n2c(O)c(C=Nc3cc(C)on3)c3ccccc3c2=O)c(C)c1 | 35.7% (active)
76 | Cc1cc(C(=O)NNc2ccc(F)cc2)no1 | 8.26%
77 | Cn1c(=O)c2c(nc(NCc3ccco3)n2C/C=C/c2ccccc2)n(C)c1=O | 39.9% (active)
78 | CCC(=O)Oc1c(C(=O)CC)cc2c(C)cc(=O)oc2c1C | 15.6%
79 | Cc1csc(CNc2ncnc3ccc(-c4ccoc4)cc23)c1 | 44.5% (active)
80 | CCn1ccnc1CN(C)Cc1cn[nH]c1-c1ccc(OC)c(F)c1 | 28% (active)
